The nature of assay [1]: VALA_MIGHUV1_ScratchOnly_CellCount: Viability Assessment in the VALA Sciences human Umbilical Vein Endothelial Cell Migration (MIGHUV) Assay, Scratch Wound Inhibited Recovery (AID 2284327). The protocol:
VALA_MIGHUV1_ScratchOnly is a cell-based, multiplexed assay that uses umbilical vein-derived endothelial cells (HUVEC). Measurements were taken 24 hours after chemical dosing in a 96-well plate.VALA_MIGHUV1_ScratchOnly_CellCount is the one of two assay components measured from the VALA_MIGHUV1_ScratchOnly assay. It is designed to make measurements of viability, a form of viability reporter, as detected with fluorescence intensity signals by HCS Fluorescent Imaging technology. Data from the assay component VALA_MIGHUV1_ScratchOnly_CellCount was analyzed at the endpoint, VALA_MIGHUV1_ScratchOnly_CellCount, in the positive analysis fitting direction relative to DMSO as the negative control and baseline of activity. Using a type of viability reporter, loss-of-signal activity can be used to understand viability. To generalize the intended target to other relatable targets, this assay endpoint is annotated to the cell cycle intended target family, where the subfamily is cell count.
Cells were seeded on 384-well microplates (day-0) at a density of 9000 cells per well for detection of wound area recovery or 4000 cells per well for detection of beta-catenin (CTNB) immunoreactivity and incubated in Endothelial Cell Growth Medium (CAI, San Diego; catalog 211-500). After 24 hours of culture, the HUVEC plates were scratched using a custom scratch head with the Bravo liquid handling system. […]

A short description of assay [2]: VALA_TUBIPS_Antagonist_CellCount: Viability Assessment in the VALA Sciences human iPS-derived Endothelial Tubule Formation (TUBIPS) Antagonism Assay (AID 2284335).
For assay [3], the system named is SRY-box transcription factor 2 (SOX2) Protein Expression, Deisenroth Lab, SOX2 (gene 6657). Kind of assay: CCTE_Deisenroth_DEVTOX-GLR_Endo_SOX2: CCTE's DevTox GLR-Endo Assay Evaluation of SRY-box transcription factor 2 (SOX2) Protein Expression, Deisenroth Lab (AID 2284412). In short, it runs like this:
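Endpoint is percent SOX2-positive cells (SOX2+ count/total cells) minus 0.2% DMSO control, from high-content imaging of fixed, nuclear-stained RUES2-GLR cells. Dosing twice at 24 h intervals over 48 h differentiation, 1 nM–200 uM in 10 points.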

Assay [4] in a line: VALA_TUBHUV_Agonist_TubuleLength: VALA Sciences human Umbilical Vein Endothelial Tubule Formation (TUBHUV) Agonism Assay (AID 2284337). The method in brief: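 Tubule length quantified by CD31 immunofluorescence imaging after fixation. HUVEC-HDF co-cultures (1:3) pre-grown 3 days with 10 ng/ml VEGF, then dosed 3 days in VEGF medium; 0.1 % DMSO vehicle baseline.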
A short description of assay [5]: CCTE_Padilla_ZF_Score.General: CCTE's 144 Hour Post-fertilization zebrafish Assay Score for General Malformation, Padilla Lab (AID 2284411; active means hit-call score of the fitted dose curve at least 0.9, where 1 is the maximum; inactive means score below 0.9). The method in brief: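 Malformation, death and hatching were scored at 6 dpf by two blinded observers under a stereo microscope. Embryos were dosed singly from 6-8 hpf in sealed plates of 10% Hanks' at 26C and rinsed on 5 dpf; DMSO baseline.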

Records with an inconclusive call do not appear. Activity calls are given as the source filed them. How the source made its calls, unless noted: active means hit-call score of the fitted dose curve at least 0.9, where 1 is the maximum; inconclusive means response in the unintended direction; inactive means score below 0.9.

One may read the AC50 as the concentration giving half of the maximal activity seen.

Regarding `S=C(S)NCCNC(=S)S.[Mn+2].[S-]C([S-])=NCCN=C([S-])[S-].[Zn+2]`, in assay [1], the outcome was inactive.

With `CC(C)(c1ccc(O)cc1)c1ccc(O)cc1`, the molecule was classed as inactive in assay [2]. Also, the AC50 in assay [3] was 64.4 µM (active). For `N[C@@H](Cc1cc(I)c(Oc2ccc(O)c(I)c2)c(I)c1)C(=O)O`, in assay [4], the outcome was inactive. Same read-out and setting: in the case of `CC(C)CCCCCCc1ccc(O)cc1` it was “inactive”.

As to `CCC(C)OC(=O)N1CCCCC1CCO` (configuration not stated), in assay [5], the result was inactive. Consider `COCCO`, for which the molecule was classed as inactive in assay [5].

The record behind these values is PubChem BioAssay (EPA / NIEHS).
